In PubChem BioAssay AID1220 (Sanford-Burnham Center for Chemical Genomics, 2008) one finds inhibition data, which are given here for 101 compounds.

Out of some 190,000 compounds screened, about 1,300 (0.68%) were called active. The list comes from a sample in which actives are over-represented; it also holds similar structures and randomly drawn compounds. A number with no mark means an inactive call. Rule as the data show it: active = inhibition above about 50%; inactive = the rest.

The target in the test is Mannose-6-phosphate isomerase (Homo sapiens) (UniProt P34949). Briefly: MPI inhibition at elevated mannose 6-phosphate – biochemical, fluorescence intensity, high mannose 6-phosphate, primary screen (AID 1220). Conditions: recombinant PMI enzyme, coupled fluorescence intensity; at 20 µM; hits give high values.
Chain of Mannose-6-phosphate isomerase (Homo sapiens) (P34949 whole entry, looked up): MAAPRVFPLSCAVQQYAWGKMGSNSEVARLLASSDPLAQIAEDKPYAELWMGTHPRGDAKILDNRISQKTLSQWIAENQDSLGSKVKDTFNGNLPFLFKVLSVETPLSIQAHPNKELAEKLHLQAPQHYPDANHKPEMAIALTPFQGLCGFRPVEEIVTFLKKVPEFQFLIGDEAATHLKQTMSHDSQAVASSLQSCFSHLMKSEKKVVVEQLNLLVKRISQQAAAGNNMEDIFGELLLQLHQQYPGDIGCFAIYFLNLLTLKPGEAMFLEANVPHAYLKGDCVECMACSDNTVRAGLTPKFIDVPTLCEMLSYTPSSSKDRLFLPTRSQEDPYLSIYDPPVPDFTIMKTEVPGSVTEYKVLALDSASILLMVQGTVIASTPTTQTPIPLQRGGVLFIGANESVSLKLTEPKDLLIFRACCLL
For the compound `O=C1c2ccccc2-c2nccnc21`, the inhibition is 6.6%. In the case of `COc1cc(/C(C)=N/Nc2ccc(C(=O)O)cc2)cc(OC)c1OC` it was -109%.

As for `CC(C)N1CCN(Cc2ccoc2)CC1CCO` (stereo unspecified), the inhibition is -6.7%. In the case of `CCC(=O)NC(c1ccc(N(C)C)cc1)c1c(O)ccc2ccccc12` (stereo unspecified) it was 62% (active); in that of `Cc1nnc(SCc2nnc(-c3cccs3)o2)n1Cc1ccccc1`, -7.3%. In the case of `CC[n+]1ccc(/C=C/c2ccc(N(C)C)cc2)c2ccccc21` it was -4.8%; in that of `O=C(Cn1cnc2ccccc2c1=O)NCCC(=O)Nc1ccc2c(c1)OCCO2`, -6.6%. In the case of `COc1ccccc1-n1c(=S)[nH]c2c(sc(=S)n2-c2ccccc2)c1=O` it was -3.7%; in that of `CN(C)c1ccc(NC(=O)Nc2cccc3ccccc23)cc1`, 25.8%.

Turning to `CC1(C)CC(=O)C(C=Nc2ccc3[nH]ncc3c2)=C(O)C1`, the inhibition was 38.6%. In the case of `Cn1c(SCC(=O)N/N=C/c2ccco2)nc2ccccc21` it was 3.4%; in that of `O=C1C=C(Nc2ccc(O)cc2)CC(c2ccco2)C1` (stereo unspecified), 60.2% (active). In the case of `COc1ccc(NC(=O)CCCN2C(=O)/C(=C\c3ccco3)SC2=S)cc1` it was 13.4%; in that of `CC1Cc2ccccc2N1C(=O)CSc1nnc(-c2ccccc2)c(-c2ccccc2)n1` (stereo unspecified), 37.9%; in that of `CS(=O)(=O)c1ccc2nc(N)sc2c1`, 6.1%. In the case of `COCc1ccc(O)c2ncccc12` it was 22.6%. On to `NC(N)=N/N=C/c1ccc(OCc2ccccc2)cc1`, for which the inhibition was 1.2%. In the case of `CNc1nc2[nH]c(=O)c3c(c2s1)OC(N)=C(C#N)C3c1cccc(F)c1` (stereo unspecified) it was 54.7% (active); in that of `CCCCc1nnc(NC(=O)C2CCCO2)s1` (stereo unspecified), 4.7%; in that of `O=C1NC(=S)S/C1=C\c1ccc(SCc2ccccc2)o1`, 66.9% (active). The same measure for `COc1cccc(NC(=S)N(Cc2ccc(Cl)cc2)Cc2ccc(C(=O)O)cc2)c1`: -30.6%; for `CC(C)c1ccc(CNC(=O)C(=O)Nc2nccs2)cc1`: -3.8%. With `Cc1ccc(NC2=C(NC(=O)c3ccccc3)C(=O)c3ccccc3C2=O)cc1Cl`, the inhibition was 14%. The same measure for `Cc1ccc(N=Cc2c(O)[nH]c3ccccc23)c([N+](=O)[O-])c1`: -4.1%; for `Oc1oc(-c2cccc3ccccc23)nc1/C=N/c1nccs1`: 9.5%; for `Cc1cccc(OCC(=O)N/N=C\c2cn(C)c3ccccc23)c1`: -0.8%. In the case of `COc1ccc(/C=C(\C#N)C(=O)NCCc2ccccc2)cc1OCc1ccccc1` it was -4.6%. In the case of `Cc1ccc(S(=O)(=O)Nc2ccc3c(c2)nc(CN2CCCC2)n3C)cc1`, the inhibition is -2.1%. For the compound `COc1ccc(/C(=C\Nc2ccc(C)c(C)c2)C(C)=O)cc1OC`, the inhibition is 56.5% (active).

On to `Cc1ccc(/C=C/C(=O)NCc2cccs2)cc1`, for which the inhibition was -6.3%. In the case of `CCn1cc([N+](=O)[O-])c(C(=O)NCc2ccc(Cl)cc2)n1` it was -5%. In the case of `COc1cc2c(cc1NCc1ccccn1)oc1ccccc12` it was 56.9% (active); in that of `CCOC(=O)C1=C(C)N(C)C(=O)NC1c1c(C)nn(-c2ccccc2)c1C` (stereo unspecified), 1.3%. In the case of `COc1ccc(OC)c(NC(=O)N[C@@H](Cc2ccccc2)C(=O)O)c1` it was 8.2%; in that of `C=CC[n+]1c(/C=C2\C=Cc3cc(C)ccc3N2CC)ccc2ccccc21`, 9%; in that of `Cc1ccc(-n2c(C)cc(C(=O)COc3cccnc3[N+](=O)[O-])c2C)cc1`, 54.5% (active). Consider `Cc1cc(N2CCN(C)CC2)nc2ccc(NC(=S)N3CCN(c4ccc(F)cc4)CC3)cc12`, for which the inhibition was 29.1%.

With `CCCN1C(=O)C(Cc2nc3ccccc3c(=O)n2-c2ccccc2)c2ccccc21` (stereo unspecified), the inhibition was 8.6%.

With `CCN(CC)c1ccc(C=Nc2cc(C)cc(C)c2)c(O)c1`, the inhibition is 52.8% (active). In the case of `Cc1oc(/N=C/c2ccc(O)cc2O)c(C#N)c1C`, the inhibition was 8.5%. Turning to `C#CCOCCOCCOCCNc1nc(N2CCN(C(=O)[C@H]([C@@H](C)CC)n3cc(CCCCN)nn3)CC2)nc(N2CCN(C(=O)[C@H](C)n3cc(CCC(=O)O)nn3)CC2)n1`, the inhibition was -27.7%. Take `Cn1c(Cn2c(=O)sc3ccccc32)nnc1SCc1cccc(F)c1`: the inhibition is -7.7%.

Regarding `COc1cc(C=C(c2nc3ccccc3s2)c2nc3ccccc3s2)ccc1O`, the inhibition is 34.4%. On to `CC(=O)Nc1ccc(-c2nc(C)c(C(C)=O)n2O)cc1`, for which the inhibition was 22.6%. For `COc1cccc(C(=O)Nc2cccc(-c3ccc4nncn4n3)c2)c1OC`, the inhibition was -2.3%. The same measure for `CCN1CCN(Cc2nc3c(c(=O)n(C)c(=O)n3C)n2CCc2ccccc2)CC1`: -1.1%; for `O=C(C1CCN(S(=O)(=O)N2CCC3(CC2)OCCO3)CC1)N1CCCCC1`: 11%; for `O=c1c(Cl)c(N/N=C/c2ccc(Br)cc2)cnn1-c1ccccc1`: 4.9%. In the case of `CCc1nnc(N/N=C/c2ccc(-c3ccc([N+](=O)[O-])cc3)o2)n1N`, the inhibition is 41.3%. In the case of `Oc1ccc(N=Cc2ccc(-c3cccs3)s2)cc1` it was 55.3% (active); in that of `Cc1sc2nc3c(SC(C)C(=O)O)cc(C(=O)c4ccccc4O)cn3c(=O)c2c1C` (stereo unspecified), 69% (active); in that of `CCOC(=O)c1c(NCC2CCCO2)c2ccccc2[nH]c1=O` (stereo unspecified), -10.2%. In the case of `O=c1n(-c2ccc(Br)cc2)cnn1-c1ncccc1[N+](=O)[O-]` it was -0.4%; in that of `O=C(N/N=C\c1ccc(-c2ccc([N+](=O)[O-])cc2)o1)C1COc2ccccc2O1` (stereo unspecified), -8.4%; in that of `COC(=O)/C=C1\N/C(=N\c2nc(C)cc(C)n2)N(c2ccc(C)cc2)C1=O`, -5.3%. On to `CC(=O)OCCNc1cc(SC(C)C)c2nonc2c1[N+](=O)[O-]`, for which the inhibition was 52% (active). The same measure for `O=C(/C(=N/N=C/c1ccc(O)c(O)c1)c1ccccc1)c1ccccc1`: 24.9%. On to `Cc1ccnc(N=Cc2c(O)ccc3oc4c(c23)CCCC4)c1`, for which the inhibition was 51.1% (active).

On to `CCOC(=O)c1cnc2ccc(OCC)cc2c1NCc1ccccc1`, for which the inhibition is 43.5%. In the case of `CCOc1ccc2[nH]c(=S)[nH]c2c1` it was 20.7%; in that of `O=C(/C=C/c1ccc(-c2ccccc2[N+](=O)[O-])o1)c1ccco1`, 51.7% (active); in that of `CCOC(=O)C1CCN(C(=O)Nc2ccc3nccnc3c2)CC1`, 49.9%. In the case of `O=S(=O)(O/N=C1\CCCc2ccccc21)c1ccc(Cl)cc1` it was -28.3%. Consider `CCN(CC)C(=S)NC(=O)c1ccc(Cl)cc1Cl`, for which the inhibition was 0.2%. In the case of `CCCS(=O)(=O)c1ccc(COC(=O)c2ccc(NC(C)=O)cc2)cc1` it was -0.1%; in that of `COc1ccc(-c2c(C)nn3c(N4CCC(C(=O)NCCN(C)C)CC4)cc(C)nc23)cc1OC`, 5.7%; in that of `CC(=C/c1ccco1)/C=N/NC(=O)c1nnn(-c2nonc2N)c1CN(C)C`, 59.6% (active). Consider `O=C1CN(C(=O)c2ccccc2)c2ccccc2N1`, for which the inhibition was 6.5%. The same measure for `CCN(CC)CCOC(=O)c1ccc(NC(=O)CNC(=O)C2CCCCC2)cc1`: -12.4%; for `CCc1ccc(S(=O)(=O)/N=C2\C=CC(=O)c3ccccc32)cc1`: 50.7% (active); for `O=C(Nc1cccc(NC(=O)c2cccnc2)c1)c1cccnc1`: 7.6%. The same measure for `CCc1ccc(OCC(=O)OCC(=O)c2ccc3c(c2)NC(=O)CO3)cc1`: 5%; for `CC(C)(C)CNc1cc(N2CCCC2)ccc1[N+](=O)[O-]`: 11.3%. In the case of `Oc1c(Br)cc(Cl)cc1C=Nc1ccc(N2CCOCC2)cc1` it was 51.8% (active); in that of `CCCCCCCCNc1nc(Cl)nc(NCCN2CCOCC2)n1`, -7.1%. In the case of `CN(C)c1ccc(/C=N/Nc2cc(N3CCOCC3)nc(N3CCOCC3)n2)cc1`, the inhibition is 60.4% (active).

`Cc1nc(C#N)c(N/N=C/c2cccc(Cl)c2)o1`: the inhibition is 12.6%. In the case of `CCC(Sc1ccc2nnc(-c3ccc(OC)c(OC)c3)n2n1)C(=O)O` (stereo unspecified) it was -19.3%; in that of `Cc1ccc(S(=O)(=O)N2CCN(Cc3nc4ccccc4[nH]3)CC2)cc1C`, -2.8%. As for `CCOC(=O)n1c(=O)n(Cc2ccc(Cl)c(Cl)c2)c2ccccc21`, the inhibition is 12.4%. In the case of `CCCC(=O)Nc1nnc(C2CCCO2)s1` (stereo unspecified) it was 17.6%; in that of `O=C(NC1CCCCC1)C(c1cc2c(cc1[N+](=O)[O-])OCO2)N1CCCCC1` (stereo unspecified), 46.3%; in that of `CCN1CCN(C(=O)C(C)Nc2ccc(OC)cc2OC)CC1` (stereo unspecified), 58.6% (active). In the case of `COc1ccc(N2CCn3c2nc2c3c(=O)n(CCCc3ccccc3)c(=O)n2C)cc1` it was -5.3%; in that of `O=C(Oc1ccc(Cl)c2ccccc12)N1CCCCC1`, -3.1%; in that of `NS(=O)(=O)c1ccc(NCc2c(F)cccc2Cl)cc1`, 4.6%.

For the compound `CC(OC(=O)c1cccnc1)C(=O)Nc1ccc2c(c1)OCO2` (stereo unspecified), the inhibition is 2.7%.

In the case of `CC(=O)OCCNc1cc(N2CCN(C)CC2)c2noc3c2c1C(=O)c1ccccc1-3`, the inhibition is 50.5% (active). With `COC(=O)c1ccc(C)c(N(CCO)CCO)c1`, the inhibition is 0.5%. In the case of `CCCn1c(CCc2ccccc2)n[nH]c1=S` it was 2.6%.

Take `CC(C)N1CC=C2C(C#N)=C(N)C(C#N)(C#N)C(c3ccccc3)C2C1` (stereo unspecified): the inhibition was 20.5%. In the case of `O=C(O)C1CCCCC1C(=O)Nc1cccc2ccccc12` (stereo unspecified) it was 54.6% (active). In the case of `COc1ccc(C(C#N)N2CCC(c3ccccc3)=N2)cc1OC` (stereo unspecified) it was -5.6%; in that of `Cc1nc2ccc(NC(=O)c3cc(S(=O)(=O)N4CCOCC4)ccc3C)cc2s1`, 5.6%. In the case of `COc1ccc(-c2nc(N3CCCC3)[nH]c(=O)c2C#N)cc1` it was -5.5%.

On to `CCCN1C(=O)/C(=C/C=C2\N(CC)c3ccccc3C2(C)C)SC1=S`, for which the inhibition is 10.7%. The same measure for `COc1ccc(C2=NOC(C(=O)NC3CCCCC3)C2)cc1OC` (stereo unspecified): 11.9%; for `O=C(O)c1cc(S(=O)(=O)N2CCOCC2)ccc1N1CCOCC1`: -9.3%.

As to `COc1cc(NC(C)CCCN)c2ncccc2c1Oc1ccccc1` (stereo unspecified), the inhibition is 56.6% (active). The same measure for `Oc1ccc2ccccc2c1/C=N/Nc1ccccc1`: -35.6%; for `CCC1CCCCN1C(=O)c1sc2ncnc(N(CC)CC)c2c1C` (stereo unspecified): -1.9%.
